PubChem BioAssay AID589 (National Center for Advancing Translational Sciences (NCATS), 2007)
Out of some 59,000 compounds screened, about 6,200 (11%) were called active. Roughly 9% stayed inconclusive and do not appear here. Cut-off read from the data, not from the text of the source: active = max dye-equivalent concentration above about 10 nM; inconclusive = mostly about 1.1 nM to 9.6 nM; inactive = weaker than that. The list comes from a sample in which actives are over-represented; it also holds similar structures and randomly drawn compounds. Some structures have more than one record in an assay (separate samples or runs), and their calls can disagree.

Assay: qHTS Assay for Spectroscopic Profiling in 4-MU Spectral Region
Details: compound autofluorescence, 340/450 nm, 4-MU equivalents; hits give high values
Procedure, shortened: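 Compounds in 100 mM Tris, pH 8.0, sat 15 min at room temperature before fluorescence was read at 340 nm excitation/450 nm emission; a per-plate six-point 4-MU standard curve converted signals to dye-equivalent concentration at each compound concentration.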

| Structure (SMILES) | max dye-equivalent concentration | outcome |
| --- | --- | --- |
| CC(C)CCNc1nc(N2CCCC2)c2c(c1C#N)CCN(C)C2 | 24 nM (active) |  |
| Cc1ccc(-c2nnn(CC(=O)N(CCO)C(C(=O)NC(C)(C)C)c3ccncc3)n2)cc1 (stereo unspecified) | inactive |  |
| CCOC(=O)N1CCN(C(=O)c2ccc3nc4cc(Cl)ccc4c(=O)n3c2)CC1 | 1300 nM (active) |  |
| Cc1ccc(OCCCC(=O)N2CCOCC2)c(C)c1 | inactive |  |
| CCOC(=O)N1CCN(C(=O)CN(C2CCCCC2)S(C)(=O)=O)CC1 | inactive |  |
| COc1ccccc1NC(=O)c1ccc(C)s1 | inactive |  |
| CCOC(=O)C(C(=O)OCC)C(C#N)c1ccccc1 (stereo unspecified) | inactive |  |
| CC(=NCc1ccco1)C1=C(O)c2ccccc2C1=O | inactive |  |
| CC(=O)N1CCC(C(=O)Nc2nc(-c3ccccc3)ns2)CC1 | 1800 nM (active) |  |
| O=C(NCCSc1ccccc1)c1ccco1 | inactive |  |
| CCN(Cc1ccncc1)C(=O)c1cccc(S(=O)(=O)N2CCOCC2)c1 | inactive |  |
| O=c1c(-c2ccc(F)cc2)nc2cnc(N3CCOCC3)nc2n1-c1ccccc1 | 23 nM (active) |  |
| COc1ccc(CNc2ncnc3ccc(-c4cccnc4)cc23)c(OC)c1 | inactive |  |
| CCC(=O)Nc1cccc(NC(=O)c2cccnc2)c1 | inactive |  |
| CCc1c(C)sc(NC(=O)c2ccc(Br)o2)c1C(=O)OC | 96 nM (active) |  |
| Cc1cccc(-n2ncc3c(N4CCc5ccccc54)ncnc32)c1 | 18 nM (active) |  |
| COc1ccccc1N1CCN(C(=O)Cn2nnc(-c3cccs3)n2)CC1 | inactive |  |
| O=C(CSc1nnc(-c2ccccc2)o1)N1CCOCC1 | inactive |  |
| O=C(CSc1nnc(-c2ccco2)n1CC1CCCO1)c1ccccc1 (stereo unspecified) | inactive |  |
| c1ccc(CNc2ncncc2-c2cccnc2)cc1 | inactive |  |
| Cc1ccccc1S(=O)(=O)Cc1ccc(C(=O)NCCN2CCCCC2C)o1 (stereo unspecified) | inactive |  |
| Cc1noc(COc2ccccc2OCC(O)CNC(C)(C)C)n1 (stereo unspecified) | inactive |  |
| c1ccc(-n2nnnc2N2CCOCC2)cc1 | inactive |  |
| COCCOC(=O)C1=C(C)Nc2nc(C)nn2C1c1ccccc1 (stereo unspecified) | inactive |  |
| O=C1[C@@H]2C(Cc3ccc(O)cc3)NC3(C(=O)Nc4ccc(F)cc43)[C@@H]2C(=O)N1c1ccc(F)cc1 (stereo partly specified) | inactive |  |
| Cn1c(/C(C#N)=C2/CCCCCN2)nc2ccccc21 | 22 nM (active) |  |
| CCN(CC)CCNC(=O)c1cc(S(C)(=O)=O)ccc1OC | 10 nM (active) | inactive |
| Cc1ccc(CNC(=O)C2CC(=O)N(C3CCCCCCC3)C2)cc1 (stereo unspecified) | inactive |  |

| Structure (SMILES) | max dye-equivalent concentration | outcome |
| --- | --- | --- |
| O=C(C1CCN(S(=O)(=O)c2cccs2)CC1)N1CCCCCC1 | inactive |  |
| O=C(Nc1cccc(Cl)c1)OCc1ccccn1 | inactive |  |
| CCn1c(COc2ccccc2)nnc1SCC(=O)Nc1ccc2c(c1)OCCO2 | inactive |  |
| CCOc1ccc(NC(=O)N(CCC(C)C)C(C)c2ccco2)cc1 (stereo unspecified) | inactive |  |
| CCOCCCN1C(=O)CN(C2CCCCC2)C(=O)C1c1ccc(OCC)c(OC)c1 (stereo unspecified) | inactive |  |
| CCCNS(=O)(=O)c1ccc2c(c1)CCCN2C(C)=O | inactive |  |
| CCOC(=O)C1CCN(Cc2coc3ccc(Cl)cc3c2=O)CC1 | inactive |  |
| O=C(O)C1=CCCN(CCON=C(c2ccccc2)c2ccccc2)C1 | inactive |  |
| CCCOc1ccc(/C(O)=C2/C(=O)C(=O)N(CCN(C)C)C2c2ccc(OC)c(OC)c2)cc1 (stereo unspecified) | inactive |  |
| CC(C)C(=O)N1c2ccccc2NC2=C(C(=O)CCC2)C1c1ccc(N(C)C)cc1 (stereo unspecified) | inactive |  |
| Cc1nnc(SCC(=O)NCc2cccs2)[nH]c1=O | inactive |  |
| C[C@@H]1C[C@H]2[C@@H]3C[C@H](F)C4=CC(=O)C=C[C@@]4(C)[C@]3(F)[C@H](O)C[C@]2(C)[C@@]1(O)C(=O)CO | inactive |  |
| Nc1nc2c(ncn2[C@H]2CC[C@@H](CO)O2)c(=O)n1C(=O)c1ccccc1 | inactive |  |
| CCCc1cc(=O)oc2c(C)c(O)c(CN3CCCCC3)cc12 | 7800 nM (active) |  |
| O=c1cc(-c2ccccc2)[nH]c2nc(Cl)ccc12 | 76 nM (active) |  |
| C(=C\c1ccccc1)/CSc1nnc(-c2cccnc2)n1Cc1ccco1 | inactive |  |
| Clc1cccc(-c2nc3nc4ccccc4nc3n2Cc2ccco2)c1 | 110 nM (active) |  |
| CCOC(=O)C1CCN(C(=O)CC2C(=O)N(Cc3ccccc3)C(C)c3nc4ccccc4n32)CC1 (stereo unspecified) | inactive |  |
| Cc1ccc(Cc2cncc(O)c2)cc1S(=O)(=O)O | inactive |  |
| CCn1cc(C(=O)NCc2ccc3c(c2)OCO3)c2cc(OC)c(OC)cc2c1=O | inactive |  |
| Nc1ccc2[nH]cc(CCC(=O)O)c2c1 | inactive |  |
| COc1ccc(OCC(=O)N2CCN(C(=O)c3cccs3)CC2)cc1 | inactive |  |
| Nc1ccc(SCCN2C(=O)c3ccccc3C2=O)cc1 | inactive |  |
| Nc1nnnn1/N=C/c1cccs1 | inactive |  |
| CCCc1nc2c3cnn(-c4cccc(Cl)c4)c3ncn2n1 | inactive |  |
| Cc1nc2cnc(N3CCNCC3)nc2n(Cc2ccc(F)cc2)c1=O | 98 nM (active) |  |
| O=C(O)c1ccc(NC(=O)C2CCCCC2)cc1 | inactive |  |
